Source: PubChem BioAssay (NCI)
“And” between values parts separate entries of the source, which are not always exact repeats. Identical values can stand only once. The panel holds about 79,000 compounds, 15% with a hit somewhere; the sample as a whole holds those more often. The source made the active and inactive calls. No stated cut-off is given here; in the data, active means growth inhibition above about 70%; inactive means the rest.

Assays:
[1] = NCI Yeast Anticancer Drug Screen. Data for the rad50 strain (AID 155);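 further: 0% = growth of vehicle-only cultures of the same strain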; details: S. cerevisiae rad50 strain growth inhibition, hits give high values; at 50.0 µM unless noted
Method in brief: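 Growth of the mutant yeast was measured after compound exposure and referenced to vehicle-treated cultures.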

[2] = NCI Yeast Anticancer Drug Screen. Data for the mec2-1 strain (AID 157); details: S. cerevisiae mec2-1 strain, hits give high values; at 50.0 µM unless noted
Method in brief: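 Growth inhibition is read against vehicle-treated controls after compound exposure of the mec2-1 yeast strain, which is defective in DNA damage repair or cell cycle control.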

[3] = NCI Yeast Anticancer Drug Screen. Data for the sgs1 mgt1 strain (AID 161);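 further: 0% = growth of cultures given vehicle only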; details: S. cerevisiae sgs1 mgt1 strain, hits give high values; at 50.0 µM unless noted
Method in brief: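 Compounds are added to genetically altered yeast, and growth is compared with cultures given vehicle alone to give percent inhibition.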

[4] = NCI Yeast Anticancer Drug Screen. Data for the cln2 rad14 strain (AID 165);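 further: 0% = growth equal to vehicle treated cultures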; details: S. cerevisiae cln2 rad14 strain, hits give high values; at 50.0 µM unless noted
Method in brief: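 Growth inhibition, relative to vehicle-treated controls, is the read-out. The test organism is a yeast strain with defined genetic alterations, cln2 rad14.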

[5] = NCI Yeast Anticancer Drug Screen. Data for the bub3 strain (AID 167); details: S. cerevisiae bub3 mutant strain, hits give high values; at 50.0 µM unless noted
Method in brief: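 Whole-cell yeast assay. The mutant strain was incubated with compounds, and growth inhibition was determined by comparison with vehicle-treated cells.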

[6] = NCI Yeast Anticancer Drug Screen. Data for the mlh1 rad18 strain (AID 175); details: S. cerevisiae mlh1 rad18 strain growth inhibition, hits give high values; at 50.0 µM unless noted
Method in brief: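 Cells of a genetically altered yeast strain, deficient in DNA damage repair, were treated with compound. Their growth was then compared with that of vehicle-treated cultures to give inhibition.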

Measured: growth inhibition

O=C(Cc1nc2ccccc2o1)C(=O)Nc1cccc(Cl)c1
inactive: [1] -4.25% | [2] 0.9% | [3] -1.95% | [4] -42.2% | [5] 3.65% | [6] 19.1%

NC1CC(=O)c2ccccc21 (configuration not stated)
inactive: [1] 15.2% | [2] 4.8% | [3] -5% | [4] 8.95% | [5] 2.75% | [6] -37.6%

CC(C)(C)N=NNc1cn(C2OC(CO)C(O)C2O)c(=O)[nH]c1=O (configuration not stated)
inactive: [1] -16.3% | [2] -17.6% | [3] -16.9% | [4] 9.5% | [5] -6.2% | [6] -15.7%

ClN(Cl)c1nc(-c2ccccc2)nc(N(Cl)Cl)n1
inactive: [1] 18.1% | [2] 29.6% | [3] 34.9% | [4] -38.1% | [5] 32.5% | [6] 31.5%

CSC(SC)c1cc(C)no1
inactive: [1] -11.3% | [2] 12.2% | [3] -7.45% | [4] 34.6% | [5] -10.2% | [6] -9.15%

COc1ccc(CCNS(=O)(=O)c2c(C)c(C)c(C)c(C)c2C)cc1OC
inactive: [1] -2.2% | [2] -20.6% | [3] 5.1% | [4] 21.1% | [5] 21.2% | [6] 6.8%

Cc1c2cc[n+](C)cc2c(C)c2c1oc1ccccc12
inactive: [2] 62.1% | [4] 55.9% | [6] -38%
active: [1] 82.5% | [3] 78.8% | [5] 75.1%

CCOC(=O)c1nnsc1N/N=C\c1ccc([N+](=O)[O-])cc1
inactive: [1] -5.05% | [2] -15% | [3] -25.7% | [4] 12.3% | [5] -19.5% | [6] 14.3%

CN(C)/C=N/NC(=O)/C(C#N)=C/N(C)C
inactive: [1] -26.1% | [2] 2.3% | [3] -8.15% | [4] -24.8% | [5] -45.1% | [6] -42.9%

Cc1[nH]c2ccccc2c1/C=C/c1c[nH]c2ccccc12
inactive: [1] 22% | [2] 29.9% | [3] 27.1% | [4] 15.8% | [5] 55.5% | [6] 40.4%

COC(=O)C(=O)C(C#N)c1ccccc1Cl (configuration not stated)
inactive: [1] 3.45% | [2] -17.2% | [3] 0.35% | [4] 0.5% | [5] -5.75% | [6] 5.15%

O=C1c2ccccc2C(=O)N1CCS(=O)(=O)O
inactive: [1] 8.65% | [2] 18.1% | [3] 14.2% | [4] -7.55% | [5] 10.2% | [6] 9.9%

CC1CC(C)OC(c2ccc(Cl)cc2)O1 (configuration not stated)
inactive: [1] 20.8% | [2] 14.5% | [3] 17.2% | [4] -28.8% | [5] -2.15% | [6] 19.1%

OCC1OCOC(CO)(CO)C1O (configuration not stated)
inactive: [1] 1.15% | [2] 0.05% | [3] 8.1% | [4] -44.3% | [5] 21.7% | [6] 3.75%

ClCCCSSCCCCl
inactive: [1] 24.1% | [2] 21.2% | [3] 20.4% | [4] -7.95% | [5] 14.4% | [6] 3.85%

CCNc1ncnc2c1nnn2CC
inactive: [1] -5.55% | [2] -12.2% | [3] -15.8% | [4] -7.75% | [5] -27.4% | [6] 6.75%

CC(=O)Oc1c(C)c2c(c3ncccc13)OC(C)C2 (configuration not stated)
inactive: [1] 39.2% | [2] 14.1% | [3] 32.4% | [4] 19.1% | [5] 40.1% | [6] 34.8%

O=C1C(=O)c2ccccc2C(O)=C1C1CCCCC1
inactive: [1] 44.4% | [2] 2.15% | [3] 24.3% | [4] 5.55% | [5] 18.1% | [6] 26.9%

CC1=C(C(=O)CC(=O)C(=O)Nc2ccc(Cl)cc2C)Sc2ccccc2N1
inactive: [1] -4.7% | [2] 3.25% | [3] -26.6% | [4] 9.35% | [5] 6.7% | [6] -22.6%

O=C1CCCc2[nH]ccc21
inactive: [1] -14.7% | [2] -1.2% | [3] -9.25% | [4] 64.6% | [5] 14.8% | [6] -4.55%

S=C(NC1CCCCC1)SSSC(=S)NC1CCCCC1
inactive: [1] -6.7% | [2] -4.65% | [3] -8.05% | [4] 15.2% | [5] -17.4% | [6] 6.8%

CC(C)=CC1(C)/C(=N\O)C(C)(CC(C)C)C(=O)N1O (configuration not stated)
inactive: [1] -7.15% | [2] -15.2% | [3] -11.8% | [4] -2.2% | [5] -5.65% | [6] -19.4%

CC(C)=CC(=O)O
inactive: [1] 3.2% | [2] -3.3% | [3] -9.3% | [4] 20.3% | [5] 2.1% | [6] 7.9%

C1CCCC(=NN=C2CCCCCCC2)CCC1
inactive: [1] 29% | [2] 21.6% | [3] 13.4% | [4] -16.6% | [5] -10.2% | [6] 14.7%

O/N=C(Sc1ccccn1)/C(=N/O)Sc1ccccn1
inactive: [1] -7.25% | [2] 0% | [3] -2.9% | [4] -3.05% | [5] 4.7% | [6] 4.9%

Cc1ccc(C)c(NC(=O)c2cccc(C(=O)Nc3cc(C)ccc3C)c2)c1
inactive: [1] -13.1% | [2] 0.45% | [3] -4.3% | [4] 8.05% | [5] 7.95% | [6] 7%

CC(=O)c1cccc(NC(=O)Oc2ccc(-c3ccccc3)cc2Cl)c1
active: [1] 99.2% | [2] 99.6% | [3] 99.5% | [4] 98.8% | [5] 99.5% | [6] 99.3%

CC(=O)Nc1ccc2nc(SC(C)C)sc2c1
inactive: [1] 39.4% | [2] 7.7% | [3] 31.6% | [4] 17.4% | [5] 13.1% | [6] 19.9%

O=C1NCC2(CCNCC2)N1
inactive: [1] -10.3% | [2] 16.7% | [3] 6.45% | [4] 15.6% | [5] 11.1% | [6] -70.6%

CCc1cc(C)cc(O)c1
inactive: [1] -42.9% and 38% | [2] -40% and 4.6% | [3] -65.2% and -1.55% | [4] 0.45% and 7.15% | [5] -56% and 27.4% | [6] -29.9% and 12%

CNC(=O)OCc1c(COC(=O)NC)c(C)n(-c2ccc(Cl)cc2)c1C
active: [3] 83.2% | [5] 84.5% | [6] 91.3%
inactive: [1] 38.8% | [2] 40.4% | [4] 24.6%

OCCCCC(O)CO (configuration not stated)
inactive: [1] -2.55% | [2] -13.7% | [3] -1.1% | [4] -8.65% | [5] -18.6% | [6] -7.3%

C=CCNC(=S)NNc1nc(C)cc(=O)[nH]1
inactive: [1] 30.1% | [2] -27.9% | [3] 11.7% | [4] 5.55% | [5] 5.95% | [6] 4.3%

CN(C)c1ccc(C=Nc2c(N)n(C)c(=O)n(C)c2=O)cc1
inactive: [1] -12.3% | [2] -0.2% | [3] -11.2% | [4] -32.7% | [5] -9.45% | [6] -2.9%

COc1ccc(C2c3c(ccc4ccccc34)Oc3ccc4ccccc4c32)cc1
inactive: [1] -8.05% | [2] -23.6% | [3] 7.5% | [4] 6.85% | [5] 2.85% | [6] -8.45%

OC(CN1CCCC1)c1ccccc1 (configuration not stated)
inactive: [1] -1.8% | [2] -11.2% | [3] 15.9% | [4] 28.6% | [5] -0.25% | [6] -30.6%

COc1ccc2nc3cc(Cl)ccc3c(Nc3ccccc3-c3ccccc3Nc3c4ccc(Cl)cc4nc4ccc(OC)cc34)c2c1
inactive: [1] 6.85% | [2] -8.75% | [3] -18.1% | [4] 17.5% | [5] 2.1% | [6] -27.8%

Cc1ccccc1Cc1nccc2c1[nH]c1ccccc12
inactive: [1] -3% and -0.7% | [2] -11.5% and -15.1% | [3] -9.05% | [4] -29.5% | [5] -8.45% | [6] -16.9% and 50.1%

CCC(CN)C(F)(F)C(F)(F)C(F)(F)F (configuration not stated)
inactive: [1] 4.65% | [2] -12.2% | [3] -5.45% | [4] 2.7% | [5] 8.3% | [6] 6.05%

CN(C)CCCC(=O)O
inactive: [1] -13.3% | [2] -45.4% | [3] -14.1% | [4] 2.8% | [5] -31.9% | [6] -0.35%

CSC(=S)OC(C)CC(C)C (configuration not stated)
inactive: [1] 37.6% | [2] -3.95% | [3] 30.7% | [4] -12.1% | [5] 6.95% | [6] 25.5%

CCOC(=O)C1=C(C)NC(c2ccco2)=C(C#N)C1c1cccc([N+](=O)[O-])c1 (configuration not stated)
inactive: [1] 59.8% | [2] 33.4% | [3] 66% | [4] 68.7% | [5] 63.6%
active: [6] 70.8%
